Screens from PubChem.
Coupling enz – counter-screen for Giardia aldolase inhibitors: coupling enzyme system; coupling enzyme system counterscreen, AmpLite Red fluorescence; activity change, negative = inhibition, % at 58.2 µM, hits read low; hit rate 0.67% among 290,000; in the data active means activity change below about -30%
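Counterscreen of the coupled detection system alone, without aldolase: glyceraldehyde-3-phosphate coupling enzymes plus AmpLite Red readout. Compounds at 57.5 uM final, 10 min RT preincubation, 20 min RT reaction, fluorescence 525/598 nm.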
Tau fluor cs – counter-screen for tau fibril formation inhibitors | AID 1463 | hit rate 0.93% among 280,000 | tau K18 P301L Alexa594 fluorescence, heparin fibrillization | Potency, µM (titrated, usually from 57.7 µM); further: nearly all actives have a fitted effect of over 55% in size
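Human tau K18 P301L (15 uM unlabeled, 0.24 uM Alexa 594-labeled) in 100 mM sodium acetate pH 7 with 20 uM heparin, 6 hr at 37 C. ThT 30 uM added, 1 hr ambient; Alexa 594 FP and total fluorescence read at 555/632 nm.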
Sfp PPTase inh – Sfp phosphopantetheinyl transferase inhibition; Q9F4F7; Biochemical Sfp PPTase activity, qHTS; Potency, µM, hits mostly inhibitors; hit rate 3.5% among 310,000; AID 1490;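 further: the enzyme is Sfp with the accession as filed and its product quenches rhodamine fluorescence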
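After 15 min at room temperature with compound, 15 nM Sfp received 5 uM rhodamine-CoA plus 12.5 uM BHQ-2-ybbR (50 mM Hepes pH 7.6, 10 mM MgCl2). Rate came from the fluorescence difference over 30 min, ex 525/em 598 nm.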
Tau fibril ThT – blocks human tau fibril formation measured by thioflavin T; P10636; recombinant tau K18 P301L (four-repeat tau fragment), heparin-induced fibrillization, ThT fluorescence; Potency, µM (series often up to 57.4 µM), most hits filed as inhibitors; hit rate 2.1% among 270,000; AID 1460; further: nearly all actives have a fitted effect of over 55% in size
Target sequence (P10636 561-689 P618L limits assumed): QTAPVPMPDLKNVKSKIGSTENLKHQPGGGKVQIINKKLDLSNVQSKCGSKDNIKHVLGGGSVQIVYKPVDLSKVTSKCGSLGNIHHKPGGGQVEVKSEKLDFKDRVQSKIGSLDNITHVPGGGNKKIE
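Heparin-induced fibrillization of the P301L-mutant K18 repeat-domain fragment of human tau was followed by ThT binding in quantitative high-throughput format.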
Tau FP inhib – tau fibrillization inhibition (FP); hit rate 0.39% among 280,000; P10636; K18 P301L tau heparin fibrillization, Alexa594 FP, 6 h; Potency, µM (series often up to 57.7 µM), hits mostly inhibitors; further: nearly all actives have a fitted effect of over 55% in size
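K18 P301L tau (15 uM unlabeled/0.24 uM Alexa 594-labeled, final) + compound + heparin 20 uM final; 100 mM NaOAc pH 7; 6 hr 37 C; ThT 30 uM final added, 1 hr RT; FP ex 555/em 632 nm.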
Hits are given with their value; [ ] = another dose, or the depositor's remark. A selection: hits, their analogues and other compounds. The true share with any hit is near 5.2%. Unless noted, the call rests on the fitted dose curve; in most records, active means well fitted curve in the direction sought with a large enough effect; inconclusive means small, poorly fitted or top-dose-only effect, or another doubt; inactive means no such curve, though single readings can be large; an effect the other way counts as inactive or inconclusive.

How did Cc1ccc(-c2csc(NC(=O)c3cccc([N+](=O)[O-])c3)n2)cc1 do in these assays?
Coupling enz: inactive; Tau fluor cs: inactive; Sfp PPTase inh: inactive; Tau fibril ThT: inactive; Tau FP inhib: inactive

Results for Cc1cc2cc(C(c3nnnn3Cc3ccco3)N3CCc4ccccc4C3)c(=O)[nH]c2cc1C (stereo not drawn) ?
Coupling enz: inactive; Tau fluor cs: inactive; Sfp PPTase inh: 11µM; Tau fibril ThT: 28µM; Tau FP inhib: inconclusive

What do the screens show for `CCC1(C)Cc2c(sc3[nH]c(=O)[nH]c(=O)c23)CS1` (stereo not drawn)?
Coupling enz: inactive; Tau fluor cs: inactive; Sfp PPTase inh: 22µM; Tau fibril ThT: inconclusive; Tau FP inhib: inactive

Results for O=C(NCCO)Nc1ccc2nc(-c3ccco3)c(-c3ccco3)nc2c1 ?
Coupling enz: -36; Tau fluor cs: inactive; Sfp PPTase inh: 18µM; Tau fibril ThT: inactive; Tau FP inhib: inactive

Results for Cc1ccc(Cl)c(NC(=O)COC(=O)CNS(=O)(=O)/C=C/c2ccccc2)c1Cl ?
Coupling enz: inactive; Tau fluor cs: inactive; Sfp PPTase inh: 50µM; Tau fibril ThT: inactive; Tau FP inhib: inactive

What do the screens show for `COc1ccc(CCNC2CC(=O)N(CCc3ccc(OC)c(OC)c3)C2=O)cc1OC` (stereo not drawn)?
Coupling enz: inactive; Tau fluor cs: inactive; Sfp PPTase inh: inactive; Tau fibril ThT: inactive; Tau FP inhib: inactive

What do the screens show for `COC(=O)C1=C[C@@H](C(=O)OC)C2C3=C(C(=O)[C@@]2(C)NC(=O)c2ccccc2)[C@H](C)[C@@H]2C(=O)NC(=O)[C@@H]2[C@@H]3C1` (stereo partly drawn)?
Coupling enz: inactive; Sfp PPTase inh: inactive

How did CCC1(C)Cc2c(sc3[nH]c(=S)[nH]c(=S)c23)CO1 (stereo not drawn) do in these assays?
Coupling enz: inactive; Sfp PPTase inh: inactive

What do the screens show for `CCN1CCN(C2=C(NS(=O)(=O)c3ccc(NC(C)=O)cc3)C(=O)c3ccccc3C2=O)CC1`?
Sfp PPTase inh: inactive

How did CCC(C)NC(=O)CCc1c(C)nc2cc(-c3ccc(OC)cc3OC)nn2c1C (stereo not drawn) do in these assays?
Tau fluor cs: inactive; Tau fibril ThT: inactive; Tau FP inhib: inactive

How did Cn1sc(NC(=O)c2ccc(Cl)cc2)nc1=O do in these assays?
Coupling enz: inactive; Tau fluor cs: inactive; Sfp PPTase inh: 56µM; Tau fibril ThT: inactive; Tau FP inhib: inactive

Results for Cc1sc2ncn(CC(=O)N(C)c3cccc(C(F)(F)F)c3)c(=O)c2c1S(=O)(=O)N1CCN(c2ncccn2)CC1 ?
Tau fluor cs: inactive; Tau fibril ThT: inactive; Tau FP inhib: inactive

Results for COc1cccc(Cn2c(=O)c(C)nc3cnc(N(C)C)nc32)c1 ?
Coupling enz: inactive; Sfp PPTase inh: inactive

How did Cc1ccccc1C(=O)Nc1cccc(C(=O)N/N=C/c2cc(Cl)cc([N+](=O)[O-])c2O)c1 do in these assays?
Coupling enz: inactive; Tau fluor cs: inconclusive; Sfp PPTase inh: inactive; Tau fibril ThT: 4µM; Tau FP inhib: inactive

How did Cc1ccc2cc3cc(C(=O)N4CCN(c5cccc(C(F)(F)F)c5)CC4)sc3nc2c1 do in these assays?
Tau fluor cs: inactive; Tau fibril ThT: inactive; Tau FP inhib: inactive

What do the screens show for `Clc1ccccc1/C=N/NC1=Nc2cccc3cccc1c23`?
Coupling enz: inactive; Tau fluor cs: inactive; Sfp PPTase inh: inactive; Tau fibril ThT: 2µM; Tau FP inhib: inactive

How did O=C1c2cccc(O)c2C(=O)c2c(O)cc(CO)cc21 do in these assays?
Coupling enz: inactive; Sfp PPTase inh: inactive

What do the screens show for `CCOc1ccccc1NC(=O)Cn1c(=O)sc2ccccc21`?
Coupling enz: inactive; Tau fluor cs: inactive; Sfp PPTase inh: inactive; Tau fibril ThT: inactive; Tau FP inhib: inactive

Results for Cc1ccc(C(=O)Nc2cc(-c3cn4cccnc4n3)ccc2C)cc1C ?
Tau fluor cs: inactive; Tau fibril ThT: inactive; Tau FP inhib: inactive

Results for O=S(=O)(Nc1cc(Sc2ncn[nH]2)c(O)c2ccccc12)c1ccccc1 ?
Coupling enz: -54.9; Tau fluor cs: inconclusive; Sfp PPTase inh: 8.91µM; Tau fibril ThT: 11.2µM; Tau FP inhib: 25.1µM

How did Cc1ccc(NC(=O)CNc2ccc(Cl)c(Cl)c2)cc1S(=O)(=O)N(C)C do in these assays?
Coupling enz: inactive; Tau fluor cs: 16µM[quencher]; Sfp PPTase inh: inactive; Tau fibril ThT: inactive; Tau FP inhib: inactive

How did CCc1ccc(NC(=O)CSc2nnc(-c3ccco3)o2)cc1 do in these assays?
Sfp PPTase inh: inactive

Results for CCCCNC(=O)c1ccc2nc(-c3ccco3)c(-c3ccco3)nc2c1 ?
Coupling enz: -39; Tau fluor cs: inconclusive; Sfp PPTase inh: 32µM; Tau fibril ThT: 16µM; Tau FP inhib: inconclusive

Results for O=C(Nc1cccs1)Nc1c(F)c(F)cc(F)c1F ?
Coupling enz: inactive; Tau fluor cs: inactive; Sfp PPTase inh: 45µM; Tau fibril ThT: inconclusive; Tau FP inhib: inactive

Results for O=C1c2sc3nc4ccccc4n3c2C(=O)N1c1ccccc1Cl ?
Coupling enz: inactive; Tau fluor cs: inactive; Sfp PPTase inh: 40µM; Tau fibril ThT: 28µM; Tau FP inhib: inconclusive

What do the screens show for `Cc1ccc(/C=N/Nc2nncn2N)cc1`?
Coupling enz: inactive; Sfp PPTase inh: 39.8µM

Results for COc1cc(NC(=O)CSc2nc3ccccc3nc2Cc2ccccc2OC)cc(OC)c1 ?
Tau fluor cs: inactive; Tau fibril ThT: inactive; Tau FP inhib: inactive

How did Cc1ccc(NC(=O)Nc2ccc3c(c2)N(C)C(=O)CS3)cc1C do in these assays?
Coupling enz: inactive; Tau fluor cs: inactive; Sfp PPTase inh: inactive; Tau fibril ThT: inactive; Tau FP inhib: inactive

How did CC1=NN(c2ccccc2)C(=O)/C1=C/c1c(O)n(-c2ccc(F)cc2)[nH]c1=O do in these assays?
Coupling enz: inactive; Tau fluor cs: 13µM[quencher]; Sfp PPTase inh: inactive; Tau fibril ThT: 4.5µM; Tau FP inhib: inactive

Results for Cc1ccc(CNC(=O)CS(=O)(=O)Cc2nc(-c3ccccc3C)oc2C)cc1 ?
Tau fluor cs: inactive; Tau fibril ThT: inactive; Tau FP inhib: inactive

Results for O=C(NC1CCCCC1)NC1CCN(C(=S)NCc2ccco2)CC1 ?
Coupling enz: inactive; Tau fluor cs: inactive; Sfp PPTase inh: inactive; Tau fibril ThT: inactive; Tau FP inhib: inactive

What do the screens show for `Cn1c(NCc2c(O)ccc3ccccc23)nc2ccccc21`?
Coupling enz: inactive; Tau fluor cs: 17.8µM[quencher]; Sfp PPTase inh: inactive; Tau fibril ThT: inconclusive; Tau FP inhib: inactive

How did Cc1ccc(S(=O)(=O)NCCC(=O)Nc2ccc(Cl)c(Cl)c2)cc1 do in these assays?
Coupling enz: inactive; Tau fluor cs: inconclusive; Sfp PPTase inh: inactive; Tau fibril ThT: inactive; Tau FP inhib: inconclusive

How did CCOc1ccccc1NC(=S)/C(=C(\[O-])c1ccc2c(c1)OCCO2)[n+]1ccc(CC)cc1 do in these assays?
Coupling enz: inactive; Tau fluor cs: inactive; Sfp PPTase inh: inconclusive; Tau fibril ThT: inconclusive; Tau FP inhib: inconclusive
